# In ChEMBL document CHEMBL2218924, “A broad activity screen in support of a chemogenomic map for kinase signalling research and drug discovery” (Biochem J, 2013):
# Assays:
# [1] = target: T1, Phosphorylase b kinase gamma catalytic chain, liver/testis isoform (Homo sapiens) (UniProt P15735); conditions: at 1 µM
# T1 sequence (whole entry): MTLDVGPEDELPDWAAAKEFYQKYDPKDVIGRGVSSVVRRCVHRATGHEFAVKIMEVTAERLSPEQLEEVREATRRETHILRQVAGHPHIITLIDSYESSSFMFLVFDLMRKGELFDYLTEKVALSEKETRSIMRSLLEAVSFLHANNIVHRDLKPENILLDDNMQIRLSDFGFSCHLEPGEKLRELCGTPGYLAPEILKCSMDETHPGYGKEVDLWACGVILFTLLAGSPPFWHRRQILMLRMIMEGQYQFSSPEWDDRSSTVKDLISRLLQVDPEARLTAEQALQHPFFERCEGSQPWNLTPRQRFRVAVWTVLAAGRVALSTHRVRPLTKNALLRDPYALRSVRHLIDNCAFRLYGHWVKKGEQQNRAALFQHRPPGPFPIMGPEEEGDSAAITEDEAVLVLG
# [2] = target: T1, Phosphorylase b kinase gamma catalytic chain, liver/testis isoform (Homo sapiens); conditions: at 10 µM
# [3] = target: Serine/threonine-protein kinase pim-1 (Homo sapiens) (UniProt P11309); conditions: at 1 µM
# Sequence of Serine/threonine-protein kinase pim-1 (Homo sapiens) (P11309 whole entry, looked up): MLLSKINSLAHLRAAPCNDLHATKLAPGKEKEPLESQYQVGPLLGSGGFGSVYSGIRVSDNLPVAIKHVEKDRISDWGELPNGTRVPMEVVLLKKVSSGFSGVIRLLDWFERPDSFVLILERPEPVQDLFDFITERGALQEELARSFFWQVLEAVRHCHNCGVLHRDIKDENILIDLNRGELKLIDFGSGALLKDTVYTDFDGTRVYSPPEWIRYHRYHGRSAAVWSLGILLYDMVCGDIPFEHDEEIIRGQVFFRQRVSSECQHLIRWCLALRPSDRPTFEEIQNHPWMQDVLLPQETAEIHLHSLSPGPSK
# [4] = target: Serine/threonine-protein kinase pim-1 (Homo sapiens) (UniProt P11309); conditions: at 10 µM
# [5] = target: Serine/threonine-protein kinase pim-2 (Homo sapiens) (UniProt Q9P1W9); conditions: at 1 µM
# Sequence of Serine/threonine-protein kinase pim-2 (Homo sapiens) (Q9P1W9 whole entry, looked up): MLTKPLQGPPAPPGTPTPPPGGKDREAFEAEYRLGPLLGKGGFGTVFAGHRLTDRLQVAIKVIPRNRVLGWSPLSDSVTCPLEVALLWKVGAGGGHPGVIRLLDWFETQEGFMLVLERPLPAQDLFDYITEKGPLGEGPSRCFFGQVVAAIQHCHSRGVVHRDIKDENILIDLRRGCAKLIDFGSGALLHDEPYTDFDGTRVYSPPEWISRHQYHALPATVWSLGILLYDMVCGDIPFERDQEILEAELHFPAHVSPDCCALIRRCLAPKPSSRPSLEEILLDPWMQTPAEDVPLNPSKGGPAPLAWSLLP
# [6] = target: Serine/threonine-protein kinase pim-2 (Homo sapiens) (UniProt Q9P1W9); conditions: at 10 µM
# [7] = target: Serine/threonine-protein kinase pim-3 (Homo sapiens) (UniProt Q86V86); conditions: at 1 µM
# [8] = target: Serine/threonine-protein kinase pim-3 (Homo sapiens) (UniProt Q86V86); conditions: at 10 µM
# [9] = target: Serine/threonine-protein kinase PLK1 (Homo sapiens) (UniProt P53350); conditions: at 1 µM
# Sequence of Serine/threonine-protein kinase PLK1 (Homo sapiens) (P53350 whole entry): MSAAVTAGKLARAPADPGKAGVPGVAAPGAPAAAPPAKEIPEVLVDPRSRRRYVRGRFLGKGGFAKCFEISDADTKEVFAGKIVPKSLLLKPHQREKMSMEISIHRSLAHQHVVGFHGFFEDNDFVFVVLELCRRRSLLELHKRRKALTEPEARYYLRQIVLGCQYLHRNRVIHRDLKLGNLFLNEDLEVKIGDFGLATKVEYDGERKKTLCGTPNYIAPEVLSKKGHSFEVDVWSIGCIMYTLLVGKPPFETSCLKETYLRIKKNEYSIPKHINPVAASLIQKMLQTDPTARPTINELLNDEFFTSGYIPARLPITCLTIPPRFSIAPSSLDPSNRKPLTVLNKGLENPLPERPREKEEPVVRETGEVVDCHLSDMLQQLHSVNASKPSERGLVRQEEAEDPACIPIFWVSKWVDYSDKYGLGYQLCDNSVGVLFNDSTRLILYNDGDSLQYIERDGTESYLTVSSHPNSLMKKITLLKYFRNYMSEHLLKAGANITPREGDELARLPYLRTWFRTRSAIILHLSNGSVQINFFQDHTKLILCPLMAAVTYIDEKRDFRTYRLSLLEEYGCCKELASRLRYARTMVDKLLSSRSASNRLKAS
# [10] = target: Serine/threonine-protein kinase PLK1 (Homo sapiens) (UniProt P53350); conditions: at 10 µM
# [11] = target: Serine/threonine-protein kinase PLK3 (Homo sapiens) (UniProt Q9H4B4); conditions: at 1 µM
# [12] = target: Serine/threonine-protein kinase PLK3 (Homo sapiens) (UniProt Q9H4B4); conditions: at 10 µM
# [13] = target: Protein-tyrosine kinase 2-beta (Homo sapiens) (UniProt Q14289); conditions: at 1 µM
# Sequence of Protein-tyrosine kinase 2-beta (Homo sapiens) (Q14289 whole entry, looked up): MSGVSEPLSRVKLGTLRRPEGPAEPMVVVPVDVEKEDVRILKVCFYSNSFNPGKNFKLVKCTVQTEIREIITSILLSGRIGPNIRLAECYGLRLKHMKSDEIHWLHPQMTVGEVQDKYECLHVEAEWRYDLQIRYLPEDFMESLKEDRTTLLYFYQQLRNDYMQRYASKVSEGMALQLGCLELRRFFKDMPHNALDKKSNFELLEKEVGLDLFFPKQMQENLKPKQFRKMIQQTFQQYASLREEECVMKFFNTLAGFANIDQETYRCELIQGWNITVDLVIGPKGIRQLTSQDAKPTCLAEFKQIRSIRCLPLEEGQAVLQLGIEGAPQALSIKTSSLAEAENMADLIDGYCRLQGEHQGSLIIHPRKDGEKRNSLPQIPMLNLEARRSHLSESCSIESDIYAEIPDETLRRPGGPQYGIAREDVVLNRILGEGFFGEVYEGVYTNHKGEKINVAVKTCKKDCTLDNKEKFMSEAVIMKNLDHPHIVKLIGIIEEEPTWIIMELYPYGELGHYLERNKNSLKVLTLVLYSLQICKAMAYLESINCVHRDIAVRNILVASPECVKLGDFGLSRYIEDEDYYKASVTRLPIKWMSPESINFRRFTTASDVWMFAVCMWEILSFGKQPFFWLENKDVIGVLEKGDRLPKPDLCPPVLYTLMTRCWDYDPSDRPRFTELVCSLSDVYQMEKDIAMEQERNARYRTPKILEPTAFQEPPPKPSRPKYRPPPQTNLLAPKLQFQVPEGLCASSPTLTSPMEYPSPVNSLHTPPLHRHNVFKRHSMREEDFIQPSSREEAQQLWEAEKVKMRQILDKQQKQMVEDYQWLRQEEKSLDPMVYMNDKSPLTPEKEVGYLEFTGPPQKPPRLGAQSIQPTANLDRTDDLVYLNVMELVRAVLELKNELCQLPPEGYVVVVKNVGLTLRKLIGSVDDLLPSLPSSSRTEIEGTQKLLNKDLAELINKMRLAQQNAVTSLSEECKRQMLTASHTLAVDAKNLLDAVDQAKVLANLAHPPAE
# [14] = target: Protein-tyrosine kinase 2-beta (Homo sapiens) (UniProt Q14289); conditions: at 10 µM
# [15] = target: Receptor-interacting serine/threonine-protein kinase 2 (Homo sapiens) (UniProt O43353); conditions: at 1 µM
# Sequence of Receptor-interacting serine/threonine-protein kinase 2 (Homo sapiens) (O43353 whole entry): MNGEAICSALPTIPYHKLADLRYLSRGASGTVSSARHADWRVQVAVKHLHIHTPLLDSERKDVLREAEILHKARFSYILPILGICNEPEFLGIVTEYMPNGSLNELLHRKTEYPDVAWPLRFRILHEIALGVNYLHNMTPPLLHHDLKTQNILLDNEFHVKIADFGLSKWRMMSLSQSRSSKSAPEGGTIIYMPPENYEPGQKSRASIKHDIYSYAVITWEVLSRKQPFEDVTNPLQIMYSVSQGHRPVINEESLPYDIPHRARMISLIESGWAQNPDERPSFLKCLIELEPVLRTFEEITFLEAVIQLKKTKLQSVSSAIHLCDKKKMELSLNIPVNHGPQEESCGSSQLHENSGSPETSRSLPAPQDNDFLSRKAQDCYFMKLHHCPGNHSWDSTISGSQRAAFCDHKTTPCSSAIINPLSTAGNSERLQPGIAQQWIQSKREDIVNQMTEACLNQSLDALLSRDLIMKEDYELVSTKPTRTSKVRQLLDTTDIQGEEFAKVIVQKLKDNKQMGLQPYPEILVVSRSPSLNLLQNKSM
# [16] = target: Receptor-interacting serine/threonine-protein kinase 2 (Homo sapiens) (UniProt O43353); conditions: at 10 µM
# [17] = target: Rho-associated protein kinase 1 (Homo sapiens) (UniProt Q13464); conditions: at 1 µM
# Sequence of Rho-associated protein kinase 1 (Homo sapiens) (Q13464 2-1354 limits assumed): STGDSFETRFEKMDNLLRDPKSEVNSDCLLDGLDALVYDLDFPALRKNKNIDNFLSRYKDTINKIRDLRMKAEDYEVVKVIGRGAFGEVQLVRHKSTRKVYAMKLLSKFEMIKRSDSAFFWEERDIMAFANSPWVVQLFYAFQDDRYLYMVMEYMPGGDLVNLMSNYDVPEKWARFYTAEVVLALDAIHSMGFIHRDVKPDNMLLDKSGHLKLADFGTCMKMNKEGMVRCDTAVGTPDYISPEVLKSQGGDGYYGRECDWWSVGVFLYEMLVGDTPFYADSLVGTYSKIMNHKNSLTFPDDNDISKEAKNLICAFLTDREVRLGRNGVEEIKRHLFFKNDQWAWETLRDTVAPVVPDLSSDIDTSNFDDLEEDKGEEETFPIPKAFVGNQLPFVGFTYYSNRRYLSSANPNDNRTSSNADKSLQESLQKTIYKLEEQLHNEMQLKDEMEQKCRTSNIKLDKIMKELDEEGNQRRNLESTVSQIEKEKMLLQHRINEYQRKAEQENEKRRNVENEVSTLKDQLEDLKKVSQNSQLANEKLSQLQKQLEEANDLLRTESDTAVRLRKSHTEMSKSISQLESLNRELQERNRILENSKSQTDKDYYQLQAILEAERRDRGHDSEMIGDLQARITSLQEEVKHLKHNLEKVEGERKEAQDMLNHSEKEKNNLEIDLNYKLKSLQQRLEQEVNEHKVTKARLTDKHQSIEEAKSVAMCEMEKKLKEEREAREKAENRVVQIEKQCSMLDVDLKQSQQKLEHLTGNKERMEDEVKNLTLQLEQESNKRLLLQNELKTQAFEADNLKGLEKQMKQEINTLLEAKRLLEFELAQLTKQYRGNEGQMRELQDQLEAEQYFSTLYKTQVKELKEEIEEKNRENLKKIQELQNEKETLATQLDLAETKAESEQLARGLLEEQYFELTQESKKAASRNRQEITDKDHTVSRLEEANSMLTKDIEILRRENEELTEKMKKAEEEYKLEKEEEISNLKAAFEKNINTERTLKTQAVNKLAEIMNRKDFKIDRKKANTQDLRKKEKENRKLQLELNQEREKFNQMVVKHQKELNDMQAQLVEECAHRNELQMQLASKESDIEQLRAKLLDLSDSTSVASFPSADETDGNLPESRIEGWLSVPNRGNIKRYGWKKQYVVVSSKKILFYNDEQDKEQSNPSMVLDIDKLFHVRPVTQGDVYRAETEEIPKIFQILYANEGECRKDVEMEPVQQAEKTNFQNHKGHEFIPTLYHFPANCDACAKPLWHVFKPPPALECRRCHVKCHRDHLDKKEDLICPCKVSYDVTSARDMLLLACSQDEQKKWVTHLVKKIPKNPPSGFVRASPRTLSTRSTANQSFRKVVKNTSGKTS
# [18] = target: Rho-associated protein kinase 1 (Homo sapiens) (UniProt Q13464); conditions: at 10 µM
# [19] = target: T2, cAMP-dependent protein kinase catalytic subunit PRKX (Homo sapiens) (UniProt P51817); conditions: at 1 µM
# T2 sequence (whole entry): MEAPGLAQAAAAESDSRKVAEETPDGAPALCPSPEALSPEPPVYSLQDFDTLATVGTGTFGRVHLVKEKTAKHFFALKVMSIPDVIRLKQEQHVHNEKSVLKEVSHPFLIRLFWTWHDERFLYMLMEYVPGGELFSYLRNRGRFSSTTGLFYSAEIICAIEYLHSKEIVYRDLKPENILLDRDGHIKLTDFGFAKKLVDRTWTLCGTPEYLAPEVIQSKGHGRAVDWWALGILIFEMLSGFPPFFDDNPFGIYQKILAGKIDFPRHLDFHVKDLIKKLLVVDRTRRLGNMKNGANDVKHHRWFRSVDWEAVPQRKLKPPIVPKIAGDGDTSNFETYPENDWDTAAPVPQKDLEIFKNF
# [20] = target: T2, cAMP-dependent protein kinase catalytic subunit PRKX (Homo sapiens); conditions: at 10 µM
compound,measurement,setting,value
O=C1Cc2c([nH]c3ccc(Br)cc23)-c2ccccc2N1,residual activity,[1],120%
same,residual activity,[2],89%
same,residual activity,[3],75%
same,residual activity,[4],56%
same,residual activity,[5],100%
same,residual activity,[6],79%
same,residual activity,[7],83%
same,residual activity,[8],79%
same,residual activity,[9],76%
same,residual activity,[10],75%
same,residual activity,[11],95% (inactive)
same,residual activity,[12],83%
same,residual activity,[13],89%
same,residual activity,[14],58%
same,residual activity,[15],49%
same,residual activity,[16],22%
NCCNc1ncc(C(N)=O)c(Nc2cccc(C(F)(F)F)c2)n1,residual activity,[1],64%
same,residual activity,[2],22%
same,residual activity,[3],82%
same,residual activity,[4],38%
same,residual activity,[6],60%
same,residual activity,[9],100%
same,residual activity,[10],73%
same,residual activity,[13],27%
same,residual activity,[14],3%
same,residual activity,[17],104%
same,residual activity,[18],103%
CCCC(=O)Oc1ccc2[nH]c(C(=O)c3cc4ccccc4[nH]3)cc2c1,residual activity,[1],95%
same,residual activity,[2],96%
same,residual activity,[3],101%
same,residual activity,[4],121%
same,residual activity,[6],98%
same,residual activity,[7],93%
same,residual activity,[8],96%
same,residual activity,[9],86%
same,residual activity,[10],58%
same,residual activity,[11],93% (inactive)
same,residual activity,[12],85%
same,residual activity,[19],88%
same,residual activity,[20],92%
same,residual activity,[13],122%
same,residual activity,[14],85%
same,residual activity,[15],91%
same,residual activity,[16],89%
same,residual activity,[17],103%
same,residual activity,[18],128%
CCOC(=O)c1c(C)[nH]c(/C=C2\C(=O)Nc3ccccc32)c1C,residual activity,[1],87%
same,residual activity,[2],92%
same,residual activity,[3],72%
same,residual activity,[10],74%
same,residual activity,[11],86% (inactive)
same,residual activity,[12],88%
same,residual activity,[13],80%
same,residual activity,[14],45%
same,residual activity,[15],96%
same,residual activity,[16],99%
O=C(O)/C=C/c1cc(Br)c(Br)c(Br)c1Br,residual activity,[1],109%
same,residual activity,[2],63%
same,residual activity,[3],49%
same,residual activity,[4],6%
same,residual activity,[5],28%
same,residual activity,[6],1%
same,residual activity,[7],78%
same,residual activity,[8],39%
same,residual activity,[9],73%
same,residual activity,[10],22%
same,residual activity,[11],60% (inactive)
same,residual activity,[12],-9%
same,residual activity,[19],68%
same,residual activity,[20],76%
same,residual activity,[15],100%
same,residual activity,[16],83%
same,residual activity,[18],98%
O=C1Nc2ccc(Cl)cc2/C1=C/c1cc(Cl)c(O)c(Cl)c1,residual activity,[1],94%
same,residual activity,[2],83%
same,residual activity,[3],24%
same,residual activity,[4],5%
same,residual activity,[5],17%
same,residual activity,[6],3%
same,residual activity,[7],77%
same,residual activity,[8],30%
same,residual activity,[9],83%
same,residual activity,[10],62%
same,residual activity,[11],94% (inactive)
same,residual activity,[12],95%
same,residual activity,[19],59%
same,residual activity,[20],63%
same,residual activity,[13],96%
same,residual activity,[14],28%
same,residual activity,[15],32%
same,residual activity,[16],25%
same,residual activity,[18],121%
O=c1cc(N2CCOCC2)oc2c1ccc1ccccc12,residual activity,[1],90%
same,residual activity,[2],89%
same,residual activity,[3],55%
same,residual activity,[4],13%
same,residual activity,[5],87%
same,residual activity,[6],45%
same,residual activity,[7],92%
same,residual activity,[8],55%
same,residual activity,[9],56%
same,residual activity,[10],11%
same,residual activity,[11],99% (inactive)
same,residual activity,[12],68%
same,residual activity,[19],97%
same,residual activity,[20],96%
same,residual activity,[13],130%
same,residual activity,[14],100%
same,residual activity,[15],86%
same,residual activity,[16],83%
CC(C)(C)n1nc(Cc2cccc3ccccc23)c2c(N)ncnc21,residual activity,[1],98%
same,residual activity,[2],109%
same,residual activity,[3],77%
same,residual activity,[4],106%
same,residual activity,[5],114%
same,residual activity,[7],96%
same,residual activity,[8],95%
same,residual activity,[9],99%
same,residual activity,[10],75%
same,residual activity,[11],94% (inactive)
same,residual activity,[12],97%
same,residual activity,[19],98%
same,residual activity,[20],75%
same,residual activity,[13],89%
same,residual activity,[14],29%
same,residual activity,[15],27%
same,residual activity,[16],17%
same,residual activity,[17],114%
same,residual activity,[18],125%
CC(C)(C)c1nc2c3ccc(F)cc3c3c(=O)[nH]ccc3c2[nH]1,residual activity,[1],41%
same,residual activity,[2],24%
same,residual activity,[11],55% (inactive)
same,residual activity,[12],64%
same,residual activity,[15],18%
same,residual activity,[16],20%
Cn1c2ccccc2c2c3c(c4c5ccccc5n(CCC#N)c4c21)CNC3=O,residual activity,[1],1%
same,residual activity,[2],2%
same,residual activity,[3],18%
same,residual activity,[4],22%
same,residual activity,[5],25%
same,residual activity,[6],40%
same,residual activity,[7],58%
same,residual activity,[10],66%
same,residual activity,[19],19%
same,residual activity,[20],20%
same,residual activity,[13],4%
same,residual activity,[14],4%
same,residual activity,[17],98%
same,residual activity,[18],97%
COc1ccc(CNC(=O)Nc2ncc([N+](=O)[O-])s2)cc1,residual activity,[1],122%
same,residual activity,[2],107%
same,residual activity,[3],116%
same,residual activity,[4],109%
same,residual activity,[5],134%
same,residual activity,[6],135%
same,residual activity,[9],64%
same,residual activity,[10],76%
same,residual activity,[19],55%
same,residual activity,[20],59%
same,residual activity,[13],72%
same,residual activity,[14],77%
same,residual activity,[15],79%
same,residual activity,[16],81%
O=C1Nc2ccccc2/C1=C\c1c(Cl)[nH]c2ccccc12,residual activity,[1],87%
same,residual activity,[2],87%
same,residual activity,[4],26%
same,residual activity,[5],73%
same,residual activity,[6],16%
same,residual activity,[9],86%
same,residual activity,[10],75%
same,residual activity,[19],125%
same,residual activity,[20],79%
same,residual activity,[14],65%
same,residual activity,[15],84%
same,residual activity,[16],60%
same,residual activity,[17],121%
Nc1nc(Nc2ccc(S(N)(=O)=O)cc2)nn1C(=O)c1c(F)cccc1F,residual activity,[1],100%
same,residual activity,[2],107%
same,residual activity,[3],71%
same,residual activity,[4],52%
same,residual activity,[5],99%
same,residual activity,[6],73%
same,residual activity,[7],99%
same,residual activity,[8],102%
same,residual activity,[13],55%
same,residual activity,[14],14%
same,residual activity,[15],62%
same,residual activity,[16],41%
same,residual activity,[17],65%
same,residual activity,[18],16%
COc1ccc(Cl)cc1NC(=O)Nc1cc(C)nc2ccccc12,residual activity,[1],92%
same,residual activity,[2],53%
same,residual activity,[3],87%
same,residual activity,[4],97%
same,residual activity,[7],96%
same,residual activity,[8],99%
same,residual activity,[9],95%
same,residual activity,[10],82%
same,residual activity,[11],96% (inactive)
same,residual activity,[12],93%
same,residual activity,[20],55%
same,residual activity,[14],85%
same,residual activity,[15],99%
same,residual activity,[16],93%
O=C(c1ccccc1)c1ccc(N2CCOCC2)cc1O,residual activity,[1],84%
same,residual activity,[2],113%
same,residual activity,[3],76%
same,residual activity,[4],81%
same,residual activity,[9],93%
same,residual activity,[10],75%
same,residual activity,[11],91% (inactive)
same,residual activity,[12],88%
same,residual activity,[19],86%
same,residual activity,[20],94%
same,residual activity,[13],130%
same,residual activity,[15],99%
same,residual activity,[16],87%
same,residual activity,[18],121%
NC(=O)Nc1sc(-c2ccc(F)cc2)cc1C(N)=O,residual activity,[1],105%
same,residual activity,[2],69%
same,residual activity,[3],95%
same,residual activity,[4],43%
same,residual activity,[5],93%
same,residual activity,[6],60%
same,residual activity,[11],88% (inactive)
same,residual activity,[12],81%
same,residual activity,[19],85%
same,residual activity,[20],55%
same,residual activity,[13],56%
same,residual activity,[14],10%
same,residual activity,[15],67%
same,residual activity,[16],29%
same,residual activity,[18],101%
CCOc1nc(NC(=O)Cc2cc(OC)ccc2OC)cc(N)c1C#N,residual activity,[1],118%
